Several values for one entry are separate records, joined by “and”; a condition that tells them apart may be missing. Identical values can stand only once. Inconclusive results are not listed. Activity calls are given as the source filed them. Unless noted, calls come from the whole dose curve.

Experimental findings from PubChem BioAssay (NCATS) are described below.

Assay [1] in a line: qHTS for Inhibitors of the Functional Ribonucleoprotein Complex (vRNP) of Lassa (LASV) Arenavirus: LASV Primary Screen - GLuc reporter signal (AID 1347082; calls by dose curve; tested in HEK293 reporter line; note: % is set by controls: 0 for no effect and ±100 for the full control effect; nearly all actives have a fitted effect of over 60% in size).
The nature of assay [2]: qHTS for Inhibitors of the Functional Ribonucleoprotein Complex (vRNP) of Lassa (LASV) Arenavirus: Viability assay - alamar blue signal for LASV Primary Screen (AID 1347083; calls by dose curve; tested in HEK293 reporter line; note: % is set by controls: 0 for no effect and ±100 for the full control effect; nearly all actives have a fitted effect of over 80% in size).
The nature of assay [3]: qHTS for Inhibitors of the Functional Ribonucleoprotein Complex (vRNP) of Lymphocytic Choriomeningitis Arenaviruses (LCMV): Viability assay - alamar blue signal for LCMV Primary Screen (AID 1347085; calls by dose curve; tested in HEK293 reporter line; note: % is set by controls: 0 for no effect and ±100 for the full control effect; nearly all actives have a fitted effect of over 80% in size).
In assay [4] the target is Nucleoprotein (Lymphocytic choriomeningitis virus (strain Armstrong)) (UniProt P09992). As to the kind of experiment: qHTS for Inhibitors of the Functional Ribonucleoprotein Complex (vRNP) of Lymphocytic Choriomeningitis Arenaviruses (LCMV): LCMV Primary Screen - GLuc reporter signal (AID 1347086). Note: % is set by controls: 0 for no effect and ±100 for the full control effect; nearly all actives have a fitted effect of over 70% in size.
Sequence of Nucleoprotein (Lymphocytic choriomeningitis virus (strain Armstrong)) (P09992 whole entry, looked up): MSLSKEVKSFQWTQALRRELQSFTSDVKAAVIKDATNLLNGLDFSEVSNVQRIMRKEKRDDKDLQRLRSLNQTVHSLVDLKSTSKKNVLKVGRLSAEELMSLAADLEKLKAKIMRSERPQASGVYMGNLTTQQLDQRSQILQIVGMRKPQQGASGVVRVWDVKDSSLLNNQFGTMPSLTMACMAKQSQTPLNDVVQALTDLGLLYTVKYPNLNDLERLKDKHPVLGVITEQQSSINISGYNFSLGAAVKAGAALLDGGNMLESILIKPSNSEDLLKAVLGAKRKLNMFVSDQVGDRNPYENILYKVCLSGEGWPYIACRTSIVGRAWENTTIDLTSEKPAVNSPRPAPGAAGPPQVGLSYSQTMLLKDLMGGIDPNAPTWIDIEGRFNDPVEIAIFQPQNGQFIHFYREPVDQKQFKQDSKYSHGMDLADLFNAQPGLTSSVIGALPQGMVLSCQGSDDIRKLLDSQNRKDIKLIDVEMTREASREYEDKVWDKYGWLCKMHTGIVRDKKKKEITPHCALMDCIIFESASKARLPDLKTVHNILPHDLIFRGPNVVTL
Assay [5] can be described thus: Primary qHTS for inhibitors of SARS-S pseudo-typed particle cell entry (AID 1479145). For activity change, negative = inhibition: % is set by controls: 0 for no effect and ±100 for the full control effect. Note: nearly all actives have a fitted effect of over 45% in size.
The nature of assay [6]: Primary qHTS for Huh7 cytotoxicity: counterscreen for inhibitors of MERS-S pseudotyped particle cell entry (AID 1479147). To be noted: outcome: dose series up to 57.1 µM unless noted.
Assay [7] can be described thus: Primary qHTS for inhibitors of MERS-S pseudo-typed particle cell entry (AID 1479149). Note: nearly all actives have a fitted effect of over 60% in size.
The nature of assay [8]: Primary qHTS for Vero E6 cytotoxicity: counterscreen for inhibitors of SARS-S pseudo-typed particle cell entry (AID 1479150). For activity change, negative = cytotoxicity: % is set by controls: 0 for no effect and ±100 for the full control effect. The conditions noted are these: outcome: dose series up to 57.1 µM unless noted.
Assay [9] is described as follows: Cytotoxicity counterscreen for inhibitors of SARS-CoV-2 cell entry (AID 1645845). For activity change, negative = cytotoxicity: % is set by controls: 0 for no effect and ±100 for the full control effect. Note: nearly all actives have a fitted effect of over 50% in size. In short, it runs like this:
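ATP-content luminescence (ATPLite 1step, 15 min RT) read after 48 h compound exposure of Expi293F cells stably expressing human ACE2; normalized to cells-only wells and media-only wells.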

Assay [10] is described as follows: Primary qHTS to identify inhibitors of SARS-CoV-2 cell entry (AID 1645846). Note: nearly all actives have a fitted effect of over 45% in size. The conditions noted are these: activity change, negative = inhibition: at 57.1 µM (top of the series) unless noted. The gist of the method: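 Entry measured by luciferase signal 48 h after adding SARS-CoV-2-S pseudotyped MLV particles to HEK293-ACE2 cells preincubated 1 h with compounds. Normalisation: bald particles and spike particles.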

Assay [11] concerns the target Alpha-galactosidase (Coffea arabica) (UniProt Q42656). Kind of assay: Counterscreen for Glucocerebrosidase Inhibitors: qHTS Assay for Coffee Bean alpha-Galactosidase at pH 4.5 (AID 957; active = well fitted curve in the direction sought with a large enough effect; an effect the other way counts as inactive or inconclusive;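 note: plate controls were enzyme alone for no effect and no enzyme for full effect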). In short, it runs like this:
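Fluorogenic qHTS at pH 4.5 (citrate buffer with Tween-20): 2 nM enzyme, 80 uM 4-MU-alpha-galactoside substrate, compound titrated 0.7 nM to 77 uM, 20 min room temperature. Glycine/NaOH stop; 4-MU read Ex 365/Em 440; Hill-equation AC50 against no-enzyme and enzyme controls.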

For assay [12] the target is unchanged. Kind of assay: Counterscreen for Glucocerebrosidase Inhibitors: qHTS Assay for Coffee Bean alpha-Galactosidase at pH 5.9 (AID 998; active = well fitted curve in the direction sought with a large enough effect; an effect the other way counts as inactive or inconclusive;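 note: plate controls were uninhibited enzyme for no effect and no-enzyme basal signal for full effect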). The gist of the method: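 Fluorogenic 4-MU substrate hydrolysis, 80 uM substrate and 2 nM coffee bean alpha-galactosidase, pH 5.9 citrate buffer, 20 min at room temperature, then NaOH/glycine stop. Titration 0.7 nM–77 uM, normalized to no-enzyme and enzyme controls, AC50 via Hill equation.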

The nature of assay [13]: Validation screen for inhibitors of Lassa infection (AID 463096). Note: % is set by controls: 0 for no effect and ±100 for the full control effect.
Assay [14] in a line: Inducers of the Endoplasmic Reticulum Stress Response (ERSR) in human glioma: Validation (AID 504836; active = well fitted curve in the direction sought with a large enough effect; an effect the other way counts as inactive or inconclusive; note: 0% is about no effect). The gist of the method: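 ERSR induction read as luciferase luminescence (Bright-Glo, 10 min at room temperature) in stably transfected human U87-MG glioma cells exposed to compounds for 16 h, using GRP78 as sensor.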

Sequence of Alpha-galactosidase (Coffea arabica) (Q42656 whole entry, looked up): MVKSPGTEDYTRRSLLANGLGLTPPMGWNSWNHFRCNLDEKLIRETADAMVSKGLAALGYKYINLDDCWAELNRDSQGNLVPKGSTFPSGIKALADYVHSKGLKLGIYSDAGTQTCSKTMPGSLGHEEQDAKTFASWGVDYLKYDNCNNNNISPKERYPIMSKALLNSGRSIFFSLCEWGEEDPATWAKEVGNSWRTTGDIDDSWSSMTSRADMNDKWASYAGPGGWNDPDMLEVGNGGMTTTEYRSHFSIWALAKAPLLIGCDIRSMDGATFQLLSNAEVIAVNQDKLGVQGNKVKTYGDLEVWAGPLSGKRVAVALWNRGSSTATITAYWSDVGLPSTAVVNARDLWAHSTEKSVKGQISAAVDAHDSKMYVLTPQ

As to `CC(C)[N+]1(C)[C@@H]2CC[C@H]1CC(OC(=O)C(CO)c1ccccc1)C2` (stereo partly drawn), the Potency entry in [1], in assay [2], in assay [3], in assay [4], in [5] and in assay [7] was “inactive” each time. Also, the Potency result in assay [9] was “inactive”. The call in assay [6] and in [8] was inactive. Moreover, the activity change, negative = inhibition in assay [10] stood at 2.78%.
Take `C[N+](C)(C)CCO`: the compound was called inactive in assay [11], in assay [12] and in assay [14]. For the same compound, the Potency entry in [13], in assay [1], in assay [2], in assay [3], in [4] and in [5] was “inactive” throughout. In addition, the Potency result in assay [7] and in assay [9] was “inactive” throughout. In addition, the outcome in assay [6] and in assay [8] was “inactive [at 114 µM]” each time. Further, in [10], the activity change, negative = inhibition is -23.8% [at 114 µM].
In the case of `CCC(NC(C)C)C(O)c1ccc(O)c(O)c1` (stereo not drawn), the Potency result in assay [13], in [1], in assay [2], in assay [3], in assay [4] and in assay [5] was “inactive” in each case. Further, the Potency entry in [7] and in assay [9] was “inactive” in each case. For the same compound, the compound was classed as inactive in assay [14], in assay [6] and in [8]. In assay [10], the activity change, negative = inhibition is -5.57%.
Take `CN[C@H](CC(C)C)C(=O)N[C@H]1C(=O)N[C@@H](CC(N)=O)C(=O)N[C@H]2C(=O)N[C@H]3C(=O)N[C@H](C(=O)N[C@H](C(=O)O)c4cc(O)cc(O)c4-c4cc3ccc4O)[C@H](O)c3ccc(c(Cl)c3)Oc3cc2cc(c3O[C@@H]2O[C@H](CO)[C@@H](O)[C@H](O)[C@H]2O[C@H]2C[C@](C)(N)[C@H](O)[C@H](C)O2)Oc2ccc(cc2Cl)[C@H]1O`: the Potency entry in assay [13], in assay [1], in assay [2], in assay [3], in assay [4] and in assay [5] was “inactive” each time. In [7], the Potency entry was “inactive”. Besides, the outcome in assay [6] is “inactive [at 26.4 µM]”. Also, the compound was called inactive in assay [8]. The activity change, negative = inhibition in assay [10] is -14.9% [at 27.1 µM] and -31.1% [at 27.1 µM].
On to `O=C(Nc1c(Cl)cncc1Cl)c1ccc(OC(F)F)c(OCC2CC2)c1`, for which the Potency entry in assay [1], in assay [2], in assay [3], in [4], in assay [5] and in assay [7] was “inactive” in each case. Moreover, the Potency result in [9] is “inactive”. The compound was classed as inactive in assay [6] and in [8]. Also, in assay [10], the activity change, negative = inhibition is -7.18%.
`CCCCCCCCCCCCCCCC(=O)OC[C@@H](NC(=O)C(Cl)Cl)[C@H](O)c1ccc([N+](=O)[O-])cc1`: the Potency entry in assay [1], in assay [2], in [3], in assay [4], in assay [5] and in [7] was “inactive” in each case. Besides, the Potency entry in [10] was “inactive”. Further, the compound was called inactive in assay [6] and in assay [8].
On to `CC1=C(/C=C/C(C)=C/C=C/C(C)=C\C(=O)O)C(C)(C)CCC1`, for which the Potency result in assay [13], in assay [1], in assay [2], in assay [3], in assay [4] and in [5] was “inactive” throughout. For the same compound, the Potency entry in [7], in assay [9] and in assay [10] was “inactive” in each case. For the same compound, the call in assay [14], in [6] and in assay [8] was inactive. The activity change, negative = inhibition in [10] is -7.39%.
On to `Nc1cc(Cl)c(NC2=NCCN2)c(Cl)c1`, for which the outcome in assay [12], in [14], in assay [6] and in [8] was inactive. Also, the Potency entry in assay [13], in assay [1], in assay [2], in assay [3], in assay [4] and in [5] was “inactive” throughout. Also, the Potency entry in assay [7] and in assay [9] was “inactive” each time. The activity change, negative = inhibition in assay [10] was -17%.
With `NCC1CCC(C(=O)O)CC1` (stereo not drawn), the Potency entry in [1], in assay [2], in assay [3], in assay [4], in assay [9] and in assay [10] was “inactive” in each case. Besides, the outcome in assay [5], in [6] and in [8] was “inactive [at 11.4 µM]” each time. Further, in [7], the activity change, negative = inhibition was 2.4% [at 11.4 µM] (inactive).
In the case of `COc1cc2c(c(OC)c1OC)-c1c(cc3c(c1OC)OCO3)C[C@H](C)[C@@](C)(O)C2`, the Potency result in [1], in [2], in assay [3], in assay [4], in [5] and in [7] was “inactive” throughout. Also, the Potency entry in [9] is “inactive”. Further, the compound was classed as inactive in assay [6] and in [8].
As for `NCCCC(=O)O`, the outcome in assay [11], in assay [12] and in assay [14] was inactive. The Potency result in [1], in assay [2], in assay [3], in [4] and in assay [5] was “inactive” throughout.
On to `CC(=O)O[C@H]1C[C@@H]2CC[C@H]3[C@H]4C[C@H]([N+]5(C)CCCCC5)[C@@H](OC(C)=O)[C@@]4(C)CC[C@@H]3[C@@]2(C)C[C@H]1[N+]1(C)CCCCC1`, for which the Potency result in assay [1], in assay [2], in assay [3], in assay [4], in [5] and in assay [7] was “inactive” in each case. Further, the Potency entry in [9] is “inactive”. Further, the outcome in assay [6] and in assay [8] was inactive.
For `N[C@H](CO)C(=O)O`, the Potency result in [13], in assay [1], in assay [2], in [3], in assay [4] and in assay [5] was “inactive” each time. Moreover, the Potency result in assay [7], in [9] and in [10] was “inactive” in each case. Besides, the outcome in assay [14], in [6] and in [8] was inactive.
Consider `N[C@@H](CC(=O)O)C(=O)O`, for which the compound was called inactive in assay [11] and in assay [12]. Besides, the Potency entry in [13], in assay [1], in assay [2], in assay [3] and in assay [4] was “inactive” throughout. Besides, the activity change, negative = inhibition in assay [5] was -20.9% [at 5.34 µM] (inactive). The outcome in assay [6] is “inactive [at 5.34 µM]”; in assay [7] it was “inactive [at 5.34 µM]”; in [9] it was “inactive [at 5.25 µM]”. Besides, the activity change, negative = cytotoxicity in [8] was 2.41% [at 5.34 µM] (inactive).
On to `NC(=O)c1cc[n+](CC2=C(C(=O)O)N3C(=O)[C@@H](NC(=O)[C@@H](c4ccccc4)S(=O)(=O)[O-])[C@H]3SC2)cc1`, for which the Potency result in [13], in assay [1], in assay [2], in [3], in assay [4] and in [5] was “inactive” in each case. The Potency result in assay [7] and in assay [9] was “inactive” each time. The call in assay [14], in assay [6] and in assay [8] was inactive. For the same compound, in [10], the activity change, negative = inhibition is 2.35%.
On to `COc1cc(C)c(C=CC(C)=CC=CC(C)=CC(=O)O)c(C)c1C`, for which the Potency entry in assay [1], in [2], in [3], in [4], in assay [5] and in [7] was “inactive” throughout. The Potency result in assay [9] and in [10] was “inactive” each time. Also, the call in assay [6] and in [8] was inactive.
